Screening data deposited in PubChem by National Center for Advancing Translational Sciences (NCATS).
This is a sample that favours compounds with a hit; in the whole collection about 4.7% have one here.
D1 potentiator – human D1 dopamine receptor positive modulation; potentiation, % at 10 µM; 360,000 compounds, 0.036% hits; P21728; HEK293 TREx D1 cells, calcium flux, dopamine EC20 potentiation; in the data active = potentiation above about 30%
D1 antagonist – human D1 dopamine receptor antagonism; P21728; HEK293 TREx D1 cells, calcium flux, dopamine EC80; stronger effect = lower value; activity change, negative = inhibition, % at 10 µM; 360,000 compounds, 3.2% hits; AID 504652; in the data active = activity change below about -30%
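Kinetic fluorescence of a calcium dye serves as the read-out. D1-expressing Hek293 Trex cells, induced overnight at 30 C, are exposed to compound for 180 s before an EC80 dopamine addition, then read 180 s further.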
TRHR agonist – TRH receptor (human) agonism | P34981 | TRHR cells, calcium flux fluo-8, FDSS agonist mode | activation, % at 2 µM | 360,000 compounds, 0.18% hits
Target sequence (P34981 whole entry, looked up): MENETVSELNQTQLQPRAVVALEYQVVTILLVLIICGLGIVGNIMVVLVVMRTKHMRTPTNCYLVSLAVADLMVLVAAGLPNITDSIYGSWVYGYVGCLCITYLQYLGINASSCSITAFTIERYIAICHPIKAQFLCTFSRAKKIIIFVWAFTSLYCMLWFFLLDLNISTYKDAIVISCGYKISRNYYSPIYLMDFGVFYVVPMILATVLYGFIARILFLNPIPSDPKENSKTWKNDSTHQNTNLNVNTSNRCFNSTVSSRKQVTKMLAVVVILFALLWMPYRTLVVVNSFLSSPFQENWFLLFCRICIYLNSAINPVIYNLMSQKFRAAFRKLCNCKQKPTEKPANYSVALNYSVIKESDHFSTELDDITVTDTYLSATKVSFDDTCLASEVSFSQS
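TRHR-expressing cells, plated overnight in medium with 10% serum, were loaded with fluo-8 calcium dye at room temperature. After a 10 s baseline, library compound was pin-added and calcium release was recorded kinetically (ex 480/em 530) as agonist response.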
TRHR enhancer – allosterically enhances the human TRH receptor. 360,000 compounds, 0.66% hits. TRHR cells, fluo-8 calcium fluorescence, EC20 TRH enhancement. P34981. enhancement, % at 2 µM; in the data active = enhancement above about 30%
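TRHR-expressing cells loaded with fluo-8 calcium dye were read kinetically (ex 480/em 530) during compound addition, then stimulated with an EC20 of TRH (10 nM final). Enhancement of the Gq-mediated intracellular calcium response was scored.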
D1 agonist – agonists of human D1 dopamine receptor; P21728; HEK293 T-REx D1 cells, calcium flux, agonist mode; activation, % at 2 µM; 360,000 compounds, 1% hits; AID 504660
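Tetracycline-induced HEK293 TREx D1 cells, force-coupled to calcium signalling, were dye-loaded with a no-wash calcium kit. Compound was pin-added after a 10 s baseline. Fluorescence was read kinetically at 1 cycle/s for 180 s, with calcium rises flagged as agonism.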
A number is an active result; n = inactive; x = not tested or not shown. Rule as the data show it, unless noted: active = activation above about 30%; inactive = the rest.

SMILES	D1 potentiator	D1 antagonist	TRHR agonist	TRHR enhancer	D1 agonist
CC(Oc1ccc(Cl)cc1Cl)C(=O)NNC(=O)C(=O)N1CCCCC1 (stereo not given)	n	-86	n	n	n
COc1ccc(Cl)cc1NC(=S)N1CC(C)OC(C)C1 (stereo not given)	n	n	n	33	n
O=C(C[n+]1cccc2ccccc21)c1ccc([N+](=O)[O-])cc1	n	n	n	n	n
COc1ccccc1N(C)S(=O)(=O)c1ccc(Cl)c(C(=O)OCc2c(C)noc2C)c1	n	n	n	n	30.8
O=C(NCc1ccc2c(c1)CCN2C(=O)c1ccncc1)c1ccccc1Br	n	-31	n	n	n
CC(=O)c1ccc(NC(=O)CSc2cn(CC(=O)N(C(C)C)C(C)C)c3ccccc23)cc1	n	n	n	n	n
CCCC[n+]1ccn(-c2nc3ccccc3nc2[N-]S(=O)(=O)c2ccc(Cl)cc2)c1	n	-39.8	n	n	n
Cc1ccc(NC(=O)CNCc2cccs2)cc1Br	n	n	n	n	n
Cc1ccc(OCCN2CCNCC2)c([N+](=O)[O-])c1	n	n	n	n	n
COc1nc2c(s1)C(=O)NCCC2	n	n	n	n	n
Cc1ccc(NC(=O)c2cccc(S(=O)(=O)N3CCc4ccccc4C3)c2)nc1	n	n	n	n	n
Cc1ccc(S(=O)(=O)NCC(c2ccco2)N2CCN(c3ccccc3F)CC2)cc1 (stereo not given)	n	x	n	n	n
COC(=O)c1[nH]c2cc(OC)ccc2c1NC(=O)CCN1CCN(Cc2ccc3c(c2)OCO3)CC1	n	-85.6	n	n	n
COc1ccc(-c2oc3ccccc3c2C#CC(C)(C)O)cc1	n	x	n	31	n
COc1cccc(-c2ccc3c(N)c(C(=O)c4ccc(Cl)cc4)sc3n2)c1	n	n	n	n	98
CN(CC(=O)N1CCCC1)S(=O)(=O)c1ccc(Cl)cc1	n	n	n	30	n
CC(=O)N1CCCc2cc(S(=O)(=O)N3CCC(C(=O)NCc4ccc(N(C)C)cc4)CC3)ccc21	n	n	n	39	n
CCc1cccc(NC(=O)C2CCCN(c3ncnc4onc(-c5ccc(F)cc5)c34)C2)c1 (stereo not given)	n	n	n	n	n
Cc1c(NC(=O)COC(=O)c2c3c(nc4ccccc24)CCCC3)c(=O)n(-c2ccccc2)n1C	n	n	n	n	n
CC(C)C(NC(=O)c1ccc(F)cc1)C(=O)N1CCC1 (stereo not given)	n	-37.3	n	n	n
CCSc1nnc(N2C(=O)C(O)=C(C(=O)c3ccco3)C2c2cccc(OC)c2)s1 (stereo not given)	n	n	n	n	77
COc1ccc(CNC(=O)Cc2csc(NC(=O)Nc3ccccc3OC)n2)cc1	n	-35	n	n	n
COC(=O)c1cc(OC)c(OC)cc1NC(=O)c1ccc2c(c1)CCN2S(=O)(=O)c1ccccc1	n	n	n	n	n
Cc1ccc(NC(=O)CCCn2nc(C)c3c(C)n(-c4ccccc4)nc3c2=O)c(Cl)c1	n	n	n	n	n
CC(=O)C1=NOC2C(=O)N(c3ccc(Cl)cc3)C(=O)C12 (stereo not given)	n	n	n	n	50
SMILES	D1 potentiator	D1 antagonist	TRHR agonist	TRHR enhancer	D1 agonist
COc1cccc(C(=O)Nc2ccccc2-c2ccccc2)c1	n	n	n	n	n
CCOc1cc(C(=O)Nc2ccc(N3CCN(S(C)(=O)=O)CC3)cc2)cc(OCC)c1OCC	n	n	n	n	n
CCOc1ccc(NC(=O)c2ccc(NC(=O)c3ccc(CN4CCOCC4)cc3)cc2)cc1	n	-34	n	n	n
CCc1ccc(N2C(=O)CC(c3cc(OC)ccc3OC)C3=C2COC3=O)cc1 (stereo not given)	n	n	n	n	n
Cc1c(-c2ccc(O)cc2)nc2nc(-c3ccccc3)c(-c3ccccc3)nn12	n	n	n	n	85.6
CCN1CCN(Cc2c(O)ccc3oc(C)c(C(=O)Nc4cccc(C(F)(F)F)c4)c23)CC1	n	n	n	n	50
O=Cc1c(NCc2ccccc2)c2ccccc2[nH]c1=O	n	n	n	n	n
COc1ccccc1NC(=O)/C(=C\c1cccnc1)NC(=O)c1ccc(C)cc1	n	-32.0	n	n	n
CN1CCN(C(=O)c2ccc3c(c2)N(C)C(=O)/C(=C/c2cccc(Cl)c2)S3)CC1	n	-38	n	n	n
CC(C)Cc1cc(C(C)(C)C)ccc1OC(=S)N(C)C	n	n	n	n	n
Nc1ccc(S(=O)(=O)NC2(C(F)(F)F)NC(=O)N(c3ccccc3F)C2=O)cc1 (stereo not given)	n	n	n	n	n
Cc1ccc(-c2cc(C(=O)N(Cc3ccccc3)Cc3ccco3)no2)cc1F	n	n	n	n	n
COc1ccc(/C(C)=N/Nc2nc(C)c(C(C)=O)s2)cc1	n	-33.0	n	n	n
Cc1ccc(S(=O)(=O)NC(=O)Nc2cc(C(C)(C)C)on2)cc1	n	-37	n	n	n
Cc1ccc(NC(=O)CSc2nc(=O)cc(N)n2CCc2ccccc2)cc1	n	n	n	n	n
Nc1c(Cl)cc(C2=NCCn3nc4cc([N+](=O)[O-])ccc4c32)cc1Cl	n	n	n	n	n
COc1ccc([N+](=O)[O-])cc1C(=O)C(=O)c1ccccc1	n	n	n	32.7	n
Clc1ccc(CSc2nnc(-c3ccncc3)s2)cc1	n	n	n	n	n
CCCN(CC1CC1)C(=O)COC(=O)c1[nH]c(C)c(C(=O)OCC)c1C	n	n	n	n	30
COc1cccc(/C=C/C(=O)OCC(=O)c2c(N)n(C)c(=O)n(C)c2=O)c1	x	n	n	n	n
COCCNC(=O)/C(C#N)=C/c1ccc(N2CCOCC2)o1	n	n	n	n	n
Cc1ccc(N2CC(=O)N(NC(=O)c3sc4nc(C)cc(C)c4c3N)CC2=O)cc1	n	n	n	38	n
Cc1ccccc1CSCC(=O)NC1CCCC1	n	-45	n	n	n
Cc1nc(NCCc2ccccc2)c2nnn(Cc3ccccc3Cl)c2n1	n	n	n	n	n
NCCCNc1nc(N)c([N+](=O)[O-])c(NC2CCCCC2)n1	n	n	n	n	n
COc1cc(CN2CCN(C(=O)c3ccccc3F)CC2)cc(OC)c1OC	n	n	n	n	n
CCCCNC(=O)O[C@@H]1C[C@H]2CCC(=O)N3CC[C@@H](C1)[C@@H]23	n	n	n	n	n
S=C(NCCN1CCOCC1)N/N=C/c1c2ccccc2cc2ccccc12	n	n	n	n	32
